The text below walks through data of PubChem BioAssay (NCATS).

Results filed as inconclusive are left out. Active and inactive are the calls of the source. Unless noted, calls follow the shape of the full dose curve.

For assay [1], the target named is Cytochrome P450 3A4 (Homo sapiens) (UniProt P08684). As to the kind of experiment: qHTS Assay for Activators of Cytochrome P450 3A4 (AID 885; active = well fitted curve in the direction sought with a large enough effect; an effect the other way counts as inactive or inconclusive; also: nearly all actives have a fitted effect of over 65% in size). The method in brief:
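Human CYP3A4 dealkylates Luciferin-PPXE to luciferin, which luciferase detection converts to light. Substrate was at its KM (25uM), buffer 200mM KPO4, reaction 60 min at RT.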
For orientation: qHTS replaces the single test concentration by a dilution series.

A short description of assay [2]: qHTS Assay for Identification of Small Molecule Antagonists for Thrombopoietin (TPO) Signaling Pathway (AID 918; active = well fitted curve in the direction sought with a large enough effect; an effect the other way counts as inactive or inconclusive; also: potency is read from the fitted curve at half-maximal effect; nearly all actives have a fitted effect of over 60% in size). Particulars: TPO-dependent cell signaling reporter, antagonist mode. The method in brief: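 Inhibitors of TPO signaling are sought by stimulating IL-3-starved murine Ba/F3 cells (human TPO receptor, Glycoprotein IIb-driven luciferase) with TPO at its EC50 of 26 pM alongside compound. After 24 hrs at 37 C, reporter luminescence is measured.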

In assay [3] the target is Alpha-galactosidase (Coffea arabica) (UniProt Q42656). As to the kind of experiment: Counterscreen for Glucocerebrosidase Inhibitors: qHTS Assay for Coffee Bean alpha-Galactosidase at pH 4.5 (AID 957; active = well fitted curve in the direction sought with a large enough effect; an effect the other way counts as inactive or inconclusive;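 also: plate controls were enzyme alone for no effect and no enzyme for full effect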). An outline of the steps:
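Enzyme is added first (2 nM final), then compounds titrated from 0.7 nM to 77 uM, then 80 uM 4-methylumbelliferyl alpha-D-galactopyranoside; after 20 min at room temperature a pH 10 NaOH/glycine stop precedes fluorescence reading at 365/440 nm.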
(A counterscreen serves to expose hits that act by an unwanted route or on another target.)

Assay [4] shares this target. Nature of the assay: Counterscreen for Glucocerebrosidase Inhibitors: qHTS Assay for Coffee Bean alpha-Galactosidase at pH 5.9 (AID 998; active = well fitted curve in the direction sought with a large enough effect; an effect the other way counts as inactive or inconclusive;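 also: plate controls were uninhibited enzyme for no effect and no-enzyme basal signal for full effect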). The method in brief: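 In 50 mM citric acid pH 5.9 with 0.005% Tween-20, coffee bean enzyme hydrolyses 80 uM 4-MU alpha-D-galactopyranoside over 20 min at RT. Activity is normalized to controls; AC50 comes from Hill-modelled concentration-response data.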

Assay [5] can be described thus: Validation screen for inhibitors of Lassa infection (AID 463096). Also: % is scaled to controls: 0 for no effect and ±100 for the full control effect.
For assay [6], the target named is M-phase phosphoprotein 8 (Homo sapiens) (UniProt Q99549). As to the kind of experiment: qHTS Validation Assay for Inhibitors for MPP8 Chromodomain Interactions with Methylated Histone Tails (AID 488949; active = well fitted curve in the direction sought with a large enough effect; an effect the other way counts as inactive or inconclusive;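 also: AlphaScreen signal from MPP8 chromodomain bound to biotinylated H3K9me3 peptide; top concentration of the series differs between compounds; % is scaled to controls: 0 for no effect and ±100 for the full control effect; nearly all actives have a fitted effect of over 55% in size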). The method in brief:
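Disruption of the preformed MPP8–trimethyl-H3K9 peptide complex (both 50 nM, 30 min, RT) is measured after 30 min compound exposure, using AlphaScreen proximity beads; aurintricarboxylic acid titration serves as plate control.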

Assay [7] can be described thus: Inducers of the Endoplasmic Reticulum Stress Response (ERSR) in human glioma: Validation (AID 504836; active = well fitted curve in the direction sought with a large enough effect; an effect the other way counts as inactive or inconclusive; also: 0% is about no effect). The method in brief:
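Stably transfected U87-MG human glioma cells carrying a GRP78-based luminescent sensor were seeded at 1000 cells/well, pin-dosed with compounds and incubated 16 h. Luciferase reagent was then added, and end-point luminescence was read after 10 min at room temperature.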

Assay [8] deals with Arylsulfatase A (Homo sapiens) (UniProt P15289). As to the kind of experiment: qHTS screen for enhancers of Arylsulfatase A (ASA1): LOPAC Validation Assay (AID 720538; active = well fitted curve in the direction sought with a large enough effect; an effect the other way counts as inactive or inconclusive; also: 0% is about no effect). The method in brief:
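First, ASA-I179S fibroblasts from an MLD patient adhered for 6 hrs. Next, compounds were added for 48h. Then pNCS substrate (0.5mM final) with lysis buffer reacted 14h at room temperature before NaOH stop and fluorescence measurement.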

Assay [9] in a line: qHTS for Inhibitors of the Functional Ribonucleoprotein Complex (vRNP) of Lassa (LASV) Arenavirus: LASV Primary Screen - GLuc reporter signal (AID 1347082; calls by dose curve; tested in HEK293 reporter line; also: % is scaled to controls: 0 for no effect and ±100 for the full control effect; nearly all actives have a fitted effect of over 60% in size).
Assay [10] in a line: qHTS for Inhibitors of the Functional Ribonucleoprotein Complex (vRNP) of Lassa (LASV) Arenavirus: Viability assay - alamar blue signal for LASV Primary Screen (AID 1347083; calls by dose curve; tested in HEK293 reporter line; also: % is scaled to controls: 0 for no effect and ±100 for the full control effect; nearly all actives have a fitted effect of over 80% in size).
Assay [11] in a line: qHTS for Inhibitors of the Functional Ribonucleoprotein Complex (vRNP) of Lymphocytic Choriomeningitis Arenaviruses (LCMV): Viability assay - alamar blue signal for LCMV Primary Screen (AID 1347085; calls by dose curve; tested in HEK293 reporter line; also: % is scaled to controls: 0 for no effect and ±100 for the full control effect; nearly all actives have a fitted effect of over 80% in size).
Assay [12] concerns the target Nucleoprotein (Lymphocytic choriomeningitis virus (strain Armstrong)) (UniProt P09992). As to the kind of experiment: qHTS for Inhibitors of the Functional Ribonucleoprotein Complex (vRNP) of Lymphocytic Choriomeningitis Arenaviruses (LCMV): LCMV Primary Screen - GLuc reporter signal (AID 1347086). Also: % is scaled to controls: 0 for no effect and ±100 for the full control effect; nearly all actives have a fitted effect of over 70% in size.
Assay [13] can be described thus: Primary qHTS for Huh7 cytotoxicity: counterscreen for inhibitors of MERS-S pseudotyped particle cell entry (AID 1479147). As to activity change, negative = cytotoxicity: % is scaled to controls: 0 for no effect and ±100 for the full control effect. The following applies: outcome: dose series up to 57.1 µM unless noted.
Assay [14] in a line: Primary qHTS for inhibitors of MERS-S pseudo-typed particle cell entry (AID 1479149). Also: nearly all actives have a fitted effect of over 60% in size. Also: potency is read from the fitted curve at half-maximal effect.
Assay [15] can be described thus: Primary qHTS for Vero E6 cytotoxicity: counterscreen for inhibitors of SARS-S pseudo-typed particle cell entry (AID 1479150). As to activity change, negative = cytotoxicity: % is scaled to controls: 0 for no effect and ±100 for the full control effect. Particulars: outcome: dose series up to 57.1 µM unless noted.
Assay [16] is described as follows: Cytotoxicity counterscreen for inhibitors of SARS-CoV-2 cell entry (AID 1645845). Also: nearly all actives have a fitted effect of over 50% in size. As to activity change, negative = cytotoxicity: % is scaled to controls: 0 for no effect and ±100 for the full control effect. The method in brief:
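After a 15 min room-temperature ATPLite 1step step, luminescence reflected ATP remaining in HEK293-ACE2 cells exposed to compound for 1 h plus 48 h at 37 C, with percent activity set by cell and no-cell controls.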

The nature of assay [17]: Primary qHTS to identify inhibitors of SARS-CoV-2 cell entry (AID 1645846). Also: nearly all actives have a fitted effect of over 45% in size. Also: potency is read from the fitted curve at half-maximal effect. Particulars: activity change, negative = inhibition: at 57.1 µM (top of the series) unless noted. The method in brief:
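Data are normalized to wells receiving SARS-CoV-2-S pseudoparticles and those given bald particles. Entry signal was luciferase luminescence in stable hACE2 Expi293F cells, 48 hr post-infection, after 1 hr compound pretreatment.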

Assay [18] in a line: Primary qHTS for inhibitors of SARS-S pseudo-typed particle cell entry (AID 1479145). Also: % is scaled to controls: 0 for no effect and ±100 for the full control effect; nearly all actives have a fitted effect of over 45% in size.

Sequence of Nucleoprotein (Lymphocytic choriomeningitis virus (strain Armstrong)) (P09992 whole entry, looked up): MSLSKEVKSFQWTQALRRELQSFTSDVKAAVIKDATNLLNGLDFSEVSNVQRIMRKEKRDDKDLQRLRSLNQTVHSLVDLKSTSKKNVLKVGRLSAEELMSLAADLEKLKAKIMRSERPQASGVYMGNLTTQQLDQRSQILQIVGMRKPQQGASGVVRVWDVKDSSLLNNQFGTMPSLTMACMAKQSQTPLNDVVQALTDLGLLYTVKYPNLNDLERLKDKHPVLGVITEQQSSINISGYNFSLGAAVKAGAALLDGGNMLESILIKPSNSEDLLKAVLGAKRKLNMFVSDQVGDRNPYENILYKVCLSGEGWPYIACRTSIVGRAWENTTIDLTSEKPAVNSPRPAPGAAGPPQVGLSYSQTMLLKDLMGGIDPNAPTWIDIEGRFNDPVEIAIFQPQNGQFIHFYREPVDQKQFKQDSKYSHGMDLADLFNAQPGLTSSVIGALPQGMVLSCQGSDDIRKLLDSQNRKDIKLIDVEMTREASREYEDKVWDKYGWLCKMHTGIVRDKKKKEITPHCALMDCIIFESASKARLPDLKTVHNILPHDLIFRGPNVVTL
Sequence of Alpha-galactosidase (Coffea arabica) (Q42656 whole entry, looked up): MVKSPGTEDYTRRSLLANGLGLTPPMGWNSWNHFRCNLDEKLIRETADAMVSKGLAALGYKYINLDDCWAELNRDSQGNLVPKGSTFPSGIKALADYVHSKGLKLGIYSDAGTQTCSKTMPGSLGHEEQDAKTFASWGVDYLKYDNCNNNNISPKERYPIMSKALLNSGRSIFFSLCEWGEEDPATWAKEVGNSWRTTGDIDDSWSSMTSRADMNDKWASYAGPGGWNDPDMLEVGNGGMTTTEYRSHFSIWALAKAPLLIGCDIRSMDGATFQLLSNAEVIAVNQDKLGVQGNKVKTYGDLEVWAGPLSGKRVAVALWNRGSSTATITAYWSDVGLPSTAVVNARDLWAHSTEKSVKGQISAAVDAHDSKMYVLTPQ
Sequence of M-phase phosphoprotein 8 (Homo sapiens) (Q99549 whole entry, looked up): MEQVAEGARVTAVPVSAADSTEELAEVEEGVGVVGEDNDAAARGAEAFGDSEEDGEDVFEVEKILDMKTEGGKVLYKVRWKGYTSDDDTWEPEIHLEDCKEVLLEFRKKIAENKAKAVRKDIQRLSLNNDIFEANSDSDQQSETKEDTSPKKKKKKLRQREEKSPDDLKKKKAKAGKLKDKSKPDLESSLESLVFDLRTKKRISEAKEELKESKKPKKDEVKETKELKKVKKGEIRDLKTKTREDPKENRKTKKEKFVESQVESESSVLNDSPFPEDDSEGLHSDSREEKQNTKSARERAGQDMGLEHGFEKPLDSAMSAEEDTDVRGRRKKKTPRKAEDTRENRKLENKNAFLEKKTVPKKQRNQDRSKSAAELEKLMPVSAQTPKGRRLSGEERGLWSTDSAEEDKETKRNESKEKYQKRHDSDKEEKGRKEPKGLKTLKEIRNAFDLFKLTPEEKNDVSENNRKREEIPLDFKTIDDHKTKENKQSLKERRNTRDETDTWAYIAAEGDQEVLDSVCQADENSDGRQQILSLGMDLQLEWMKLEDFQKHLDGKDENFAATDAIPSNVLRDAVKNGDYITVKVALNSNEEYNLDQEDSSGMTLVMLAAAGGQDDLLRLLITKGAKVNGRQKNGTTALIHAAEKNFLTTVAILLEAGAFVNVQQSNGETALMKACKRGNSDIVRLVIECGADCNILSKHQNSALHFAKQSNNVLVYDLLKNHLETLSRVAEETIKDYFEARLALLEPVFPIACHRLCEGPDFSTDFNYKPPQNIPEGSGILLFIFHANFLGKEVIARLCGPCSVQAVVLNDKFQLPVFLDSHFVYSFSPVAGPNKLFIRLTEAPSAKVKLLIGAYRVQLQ
Sequence of Arylsulfatase A (Homo sapiens) (P15289 whole entry, looked up): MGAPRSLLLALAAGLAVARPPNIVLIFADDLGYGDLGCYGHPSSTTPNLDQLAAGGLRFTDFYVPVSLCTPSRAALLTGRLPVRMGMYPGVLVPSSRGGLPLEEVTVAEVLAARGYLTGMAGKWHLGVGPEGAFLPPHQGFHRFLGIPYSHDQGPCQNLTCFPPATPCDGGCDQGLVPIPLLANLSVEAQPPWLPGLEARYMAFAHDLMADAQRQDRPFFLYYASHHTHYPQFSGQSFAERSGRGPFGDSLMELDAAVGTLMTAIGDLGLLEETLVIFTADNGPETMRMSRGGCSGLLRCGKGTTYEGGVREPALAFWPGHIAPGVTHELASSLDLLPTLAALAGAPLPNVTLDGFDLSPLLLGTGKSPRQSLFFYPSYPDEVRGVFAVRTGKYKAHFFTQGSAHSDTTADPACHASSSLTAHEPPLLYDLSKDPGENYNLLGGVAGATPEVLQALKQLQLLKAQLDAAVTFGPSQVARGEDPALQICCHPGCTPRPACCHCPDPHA
Sequence of Cytochrome P450 3A4 (Homo sapiens) (P08684 whole entry, looked up): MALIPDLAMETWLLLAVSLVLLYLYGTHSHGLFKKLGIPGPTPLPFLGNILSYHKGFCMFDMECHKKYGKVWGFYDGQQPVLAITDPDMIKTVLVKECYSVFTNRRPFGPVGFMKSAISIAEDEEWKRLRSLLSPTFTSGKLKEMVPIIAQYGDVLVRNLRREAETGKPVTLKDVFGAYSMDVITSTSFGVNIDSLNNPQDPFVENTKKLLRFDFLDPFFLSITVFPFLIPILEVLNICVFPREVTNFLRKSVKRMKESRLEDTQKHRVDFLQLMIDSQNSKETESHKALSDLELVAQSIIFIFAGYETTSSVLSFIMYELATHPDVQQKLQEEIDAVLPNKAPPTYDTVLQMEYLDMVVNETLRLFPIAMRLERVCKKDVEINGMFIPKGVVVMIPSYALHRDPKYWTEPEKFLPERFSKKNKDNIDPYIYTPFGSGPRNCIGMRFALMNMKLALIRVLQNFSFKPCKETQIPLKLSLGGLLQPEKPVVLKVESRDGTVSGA

Take `CC(C)COC(=O)OCN1C(=O)CN(CCN2CC(=O)N(COC(=O)OCC(C)C)C(=O)C2)CC1=O`: the Potency entry in assay [1], in assay [5], in assay [6], in [8], in [9] and in assay [10] was “inactive” throughout. Also, the Potency entry in assay [11], in assay [12], in assay [14] and in [16] was “inactive” in each case. In addition, in assay [2], the Potency is 0.251 µM (active). For the same compound, the outcome in assay [3], in assay [4], in assay [7], in assay [13] and in assay [15] was inactive. Further, in assay [17], the activity change, negative = inhibition is -21.8%.

On to `N[C@@H](CC(=O)N1CCn2c(nnc2C(F)(F)F)C1)Cc1cc(F)c(F)cc1F`, for which the Potency result in assay [9], in [10], in [11], in assay [12], in [14] and in [16] was “inactive” throughout. Further, the compound was classed as inactive in assay [13] and in [15]. In assay [17], the activity change, negative = inhibition was -27.8%.

`O=C(O)c1nc(=O)[nH]c(=O)[nH]1`: the Potency result in assay [9], in assay [10], in [11], in [12] and in assay [16] was “inactive” each time. Also, the results for the outcome in [13], in assay [14] and in assay [17] were “inactive [at 0.573 µM]”, “inactive [at 0.573 µM]” and “inactive [at 0.702 µM]”, respectively. Also, the activity change, negative = cytotoxicity in assay [15] is 2.99% [at 0.573 µM] (inactive). The activity change, negative = inhibition in assay [17] was -18.6% [at 27.1 µM].

`CC(O)[C@H]1CC[C@H]2[C@@H]3CC[C@@H]4C[C@@H](O)CC[C@]4(C)[C@H]3CC[C@]12C` (some centres undefined): the Potency result in assay [9], in [10], in assay [11], in assay [12], in [14] and in assay [16] was “inactive” throughout. Also, the outcome in [13] and in [15] was “inactive [at 114 µM]” each time. Moreover, in [17], the activity change, negative = inhibition is -11.6% [at 114 µM].

Regarding `N[C@H](CO)C(=O)O`, the Potency result in assay [5], in assay [9], in [10], in assay [11], in [12] and in assay [18] was “inactive” throughout. Also, the Potency result in assay [14], in assay [16] and in [17] was “inactive” each time. For the same compound, the compound was classed as inactive in [7], in assay [13] and in assay [15].

Regarding `CC(C)C(=O)Oc1ccc(CO)cc1[C@H](CCN(C(C)C)C(C)C)c1ccccc1`, the Potency entry in assay [9], in assay [10], in [11], in assay [12] and in assay [16] was “inactive” throughout. Besides, the result in [13] and in [15] was inactive. The Potency in assay [14] and in assay [17] was 14.1 µM (active) in each case.

For `CC1(C)CCC(CN2CCN(c3ccc(C(=O)NS(=O)(=O)c4ccc(NCC5CCOCC5)c([N+](=O)[O-])c4)c(Oc4cnc5[nH]ccc5c4)c3)CC2)=C(c2ccc(Cl)cc2)C1`, the Potency entry in [9], in [10], in [11], in assay [12], in assay [14] and in assay [16] was “inactive” each time. Besides, the call in [13] and in assay [15] was inactive.
